Source: PubChem BioAssay (EPA / NIEHS)
Inconclusive results are not listed. Calls of active or inactive are those of the source. The calls were made as follows, unless noted: active = hit-call score of the fitted dose curve at least 0.9, where 1 is the maximum; inconclusive = response in the unintended direction; inactive = score below 0.9.

Legend:
[1] = read-out: Cellular tumor antigen p53 (Homo sapiens) (UniProt P04637); assay: LTEA_HepaRG_TP53: Life Technologies and Expression Analysis (LTEA) Assay for Tumor Protein P53 (TP53) using HepaRG (AID 2283537; active = hit-call score of the fitted dose curve at least 0.9, where 1 is the maximum; inactive = score below 0.9); conditions: mRNA level, 48 h; actives raise or lower the signal
Summary of the method: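 TP53 transcript measured by qRT-PCR, normalized to three housekeeping genes, after 48 h treatment of human HepaRG cultures with chemicals from 100 uM downward in half-log steps (0.5% DMSO vehicle, serum-free induction medium). Up- or down-regulation fitted against DMSO.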

[2] = read-out: UDP glucuronosyltransferase (UGT1A1), UGT1A1 (gene 54658); assay: LTEA_HepaRG_UGT1A1: Life Technologies and Expression Analysis (LTEA) Assay for UDP glucuronosyltransferase (UGT1A1) using HepaRG (AID 2283538; active = hit-call score of the fitted dose curve at least 0.9, where 1 is the maximum; inactive = score below 0.9); conditions: mRNA level, 48 h; actives raise or lower the signal
Summary of the method: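 mRNA induction or loss of UGT1A1, by TaqMan qRT-PCR, in duplicate HepaRG wells after 48 h exposure to half-log dilutions topping at 100 uM; DMSO (0.5%) served as baseline.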

[3] = read-out: UDP glucuronosyltransferase (UGT1A6), UGT1A6 (gene 54578); assay: LTEA_HepaRG_UGT1A6: Life Technologies and Expression Analysis (LTEA) Assay for UDP glucuronosyltransferase (UGT1A6) using HepaRG (AID 2283539; active = hit-call score of the fitted dose curve at least 0.9, where 1 is the maximum; inactive = score below 0.9); conditions: mRNA level, 48 h; actives raise or lower the signal
Summary of the method: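 Differentiated HepaRG cells, ~100,000/well, were exposed for 48 h in serum-free induction medium with 0.5% DMSO to 8-point half-log series topping at 100 uM, in duplicate. mRNA measured by Fluidigm TaqMan qRT-PCR, normalized to ACTB, GAPDH and POLR2A.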

[4] = read-out: X-box binding protein 1 (XBP1), XBP1 (gene 7494); assay: LTEA_HepaRG_XBP1: Life Technologies and Expression Analysis (LTEA) Assay for X-box binding protein 1 (XBP1) using HepaRG (AID 2283540; active = hit-call score of the fitted dose curve at least 0.9, where 1 is the maximum; inactive = score below 0.9); conditions: mRNA level, 48 h; actives raise or lower the signal
Summary of the method: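 Differentiated human HepaRG cells in serum-free induction medium exposed 48 h in duplicate to eight half-log concentrations up to 100 uM in 0.5% DMSO. XBP1 mRNA measured by Fluidigm TaqMan qRT-PCR, normalized to ACTB, GAPDH, POLR2A; bidirectional fitting against DMSO.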

[5] = LTEA_HepaRG_LDH_cytotoxicity: Cytotoxicity Assessment in the Life Technologies and Expression Analysis (LTEA) Assay (AID 2283563);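 as to AC50: LDH activity released into spent culture medium as a marker of cell death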
Summary of the method: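 Differentiated HepaRG cells in serum-free induction medium, exposed 48 h in duplicate to 8 half-log concentrations up to 100 uM in 0.5% DMSO. Cytotoxicity from LDH measured in spent medium, fit relative to DMSO.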

[6] = ATG_XTT_Cytotoxicity: Cytotoxicity Assessment in the Attagene TRANS-FACTORIAL HepG2 Assay (AID 2283584)
Summary of the method: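 HepG2 cells transiently transfected with GAL4-UAS multiple reporter units, dosed 24 h; cytotoxicity read by XTT as loss of signal versus DMSO baseline.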

[7] = TOX21_p53_BLA_p2_viability: Viability Assessment in the Tox21 HCT-116 p53 Agonism Beta-lactamase Assay, Phase 2 (AID 2283591);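 also: actives lower the ATP signal meaning cytotoxicity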
Summary of the method: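 HCT-116 p53-bla cells (4000/well) rested 5 h at 37C, then received compounds in DMSO (217-fold dilution) for 16 h at 37C, 5% CO2. After the CCF4 read, CellTiter-Glo was added; ATP luminescence was read after 30 min at room temperature.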

[8] = molecular target: Cellular tumor antigen p53 (Homo sapiens) (UniProt P04637); assay: TOX21_p53_BLA_p2_ratio: Tox21 HCT-116 p53 Agonism Beta-lactamase Assay, Ratio, Phase 2 (AID 2283592)
Chain of Cellular tumor antigen p53 (Homo sapiens) (P04637 whole entry, looked up): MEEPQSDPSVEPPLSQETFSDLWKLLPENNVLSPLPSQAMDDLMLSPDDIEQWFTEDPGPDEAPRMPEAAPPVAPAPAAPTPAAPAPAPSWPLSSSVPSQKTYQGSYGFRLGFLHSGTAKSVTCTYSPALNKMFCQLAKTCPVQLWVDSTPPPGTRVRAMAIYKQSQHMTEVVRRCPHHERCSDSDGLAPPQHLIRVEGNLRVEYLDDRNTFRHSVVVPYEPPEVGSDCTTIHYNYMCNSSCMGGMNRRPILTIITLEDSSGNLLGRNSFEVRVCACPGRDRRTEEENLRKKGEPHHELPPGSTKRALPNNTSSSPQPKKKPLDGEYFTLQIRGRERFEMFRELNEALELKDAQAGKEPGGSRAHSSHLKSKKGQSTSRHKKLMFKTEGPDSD
Summary of the method: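 First, HCT116 reporter cells settle for 5 h at 37C. Next, DMSO compound solutions are pinned in (217-fold dilution) and left 16 h. Finally, CCF4-AM substrate is loaded 2 h at room temperature and the 460/530 nm ratio read.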

[9] = TOX21_p53_BLA_p3_viability: Viability Assessment in the Tox21 HCT-116 p53 Agonism Beta-lactamase Assay, Phase 3 (AID 2283593);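 also: cells exposed to compound for 16 h before reading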
Summary of the method: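 HCT-116 cells (4000/well) rested 5 h at 37C, then got DMSO compounds by pin tool (217-fold dilution) for 16 h at 37C, 5% CO2. After the bla read, CellTiter-Glo was added and luminescence read at 30 min, room temperature.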

[10] = molecular target: Cellular tumor antigen p53 (Homo sapiens) (UniProt P04637); assay: TOX21_p53_BLA_p3_ratio: Tox21 HCT-116 p53 Agonism Beta-lactamase Assay, Ratio, Phase 3 (AID 2283596)
Summary of the method: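 Cells were seeded at 4000/well, rested 5 h at 37C, then dosed with DMSO compound solutions (217-fold dilution) for 16 h. CCF4-AM substrate was loaded for 2 h at room temperature, and the 460/530 nm emission ratio was fitted for gain of signal versus DMSO.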

[11] = TOX21_p53_BLA_p4_viability: Viability Assessment in the Tox21 HCT-116 p53 Agonism Beta-lactamase Assay, Phase 4 (AID 2283597);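 also: hits lower the luminescence signal meaning cytotoxicity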
Summary of the method: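 4000 HCT116 cells per well; 5 h attachment; compounds from DMSO, 217-fold dilution; 16 h at 37C. Then CCF4-AM, 2 h RT, followed by CellTiter-Glo, 30 min RT, luminescence. Decrease = cytotoxicity.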

[12] = TOX21_p53_BLA_p5_viability: Viability Assessment in the Tox21 HCT-116 p53 Agonism Beta-lactamase Assay, Phase 5 (AID 2283600)
Summary of the method: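 Decreased CellTiter-Glo luminescence denotes lost viability. Exposure: 16 h at 37C, 5% CO2, with compounds from DMSO stocks diluted 217-fold in wells of 4000 cells.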

[13] = molecular target: Cellular tumor antigen p53 (Homo sapiens) (UniProt P04637); assay: TOX21_p53_BLA_p4_ratio: Tox21 HCT-116 p53 Agonism Beta-lactamase Assay, Ratio, Phase 4 (AID 2283601)
Summary of the method: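 HCT116 cells carrying an inducible beta-lactamase reporter were plated at 4000 cells/well, rested 5 h, then exposed to compounds in DMSO (217-fold dilution) for 16 h at 37C. CCF4-AM substrate was loaded 2 h at room temperature; 460/530 nm emission ratio scored gain-of-signal versus DMSO.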

[14] = Tanguay_ZF_120hpf_MORT_legacy: (Legacy) Oregon State University Tanguay Lab 120 Hour Post-fertilization zebrafish Assay for Mortality (AID 2283633);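 as to AC50: fitted as increase in binary mortality versus DMSO negative control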
Summary of the method: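 Dechorionated Tropical 5D wild-type zebrafish embryos, one per well from 6 hpf, static exposure in 0.64% DMSO at 28C until 120 hpf. Mortality scored as binary by brightfield microscopy at 24 and 120 hpf.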

[15] = Tanguay_ZF_120hpf_YSE_legacy: (Legacy) Oregon State University Tanguay Lab 120 Hour Post-fertilization zebrafish Assay for Yolk Sac Edema (AID 2283634)
Summary of the method: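 Dechorionated Tropical 5D wild-type zebrafish embryos were exposed statically, one per well, from 6 to 120 hpf at 28C in 0.64% DMSO. Yolk sac edema was scored present/absent by brightfield at 120 hpf, and dead embryos were excluded.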

[16] = Tanguay_ZF_120hpf_AXIS_legacy: (Legacy) Oregon State University Tanguay Lab 120 Hour Post-fertilization zebrafish Assay for Body Axis Malformation (AID 2283635)
Summary of the method: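 Dechorionated wild-type Tropical 5D zebrafish embryos, one per well, statically exposed from 6 hpf to 120 hpf at 28C in 0.64% DMSO final. Body axis malformation scored present/absent by brightfield microscopy at 120 hpf; dead embryos excluded.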

[17] = Tanguay_ZF_120hpf_EYE_legacy: (Legacy) Oregon State University Tanguay Lab 120 Hour Post-fertilization zebrafish Assay for Eye Malformation (AID 2283636);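 also: binary presence or absence of eye malformation scored by brightfield in 120 hpf larvae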
Summary of the method: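 Static waterborne exposure of dechorionated zebrafish embryos (strain Tropical 5D), 6 to 120 hpf, sealed plates at 28C, 0.64% DMSO vehicle. Eye malformation is scored as a binary endpoint, with gain of signal analysed relative to DMSO.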

[18] = Tanguay_ZF_120hpf_SNOU_legacy: (Legacy) Oregon State University Tanguay Lab 120 Hour Post-fertilization zebrafish Assay for Snout Malformation (AID 2283637)
Summary of the method: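 Dechorionated zebrafish, individually housed from 6 hpf in covered, sealed wells at 28C with 0.64% DMSO vehicle, were examined at 120 hpf for snout malformation. Responses were binary and analysed positive-direction relative to DMSO.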

[19] = read-out: Thyroid Hormone Responsive (THRSP), THRSP (gene 7069); assay: LTEA_HepaRG_THRSP: Life Technologies and Expression Analysis (LTEA) Assay for Thyroid Hormone Responsive (THRSP) using HepaRG (AID 2283536; active = hit-call score of the fitted dose curve at least 0.9, where 1 is the maximum; inactive = score below 0.9); conditions: mRNA level, 48 h; actives raise or lower the signal
Summary of the method: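 Cell model: human HepaRG, approx. 100,000 cells/well, 0.5% DMSO vehicle. Exposure lasts 48 h; phenobarbital 1 mM serves as induction positive control. Gene expression is measured by qRT-PCR against three endogenous control genes.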

Measured: AC50

COC(=O)[C@H]1[C@H]2C[C@@H]3c4[nH]c5cc(OC)ccc5c4CCN3C[C@H]2C[C@@H](OC(=O)c2cc(OC)c(OC)c(OC)c2)[C@@H]1OC
active: [2] 66.1 µM | [3] 55.3 µM | [4] 42.2 µM | [5] 30.3 µM
not listed: [19]
inactive: all other assays above

CCCCOC(=O)CCCCC(=O)OCCCC
inactive: [19] | [2] | [3] | [4] | [5] | [14] | [15] | [18]

C/C=C/C=C/C(=O)O
active: [2] 0.171 µM
inactive: [19] | [3] | [4] | [6] | [14] | [16] | [17] | [18]

O=Cc1ccccc1C=O
inactive: [19] | [2] | [3] | [4] | [6] | [15] | [16] | [17] | [18]
active: [14] 4.42 µM

NC=O
not listed: [1] | [7] | [8] | [9] | [10] | [11] | [12] | [13]
inactive: all other assays above

CC(C)COC(=O)CCCCC(=O)OCC(C)C
inactive: [2] | [3] | [4] | [6] | [14] | [15] | [16] | [17] | [18]

C#CC(O)C(CC)CCCC (configuration not stated)
inactive: [2] | [3] | [4] | [5] | [14] | [15] | [16] | [17] | [18]

O=C(O)CC(O)(CC(=O)O)C(=O)O
inactive: [1] | [2] | [3] | [4] | [5] | [14] | [15] | [16] | [17]

O=C(O)c1cccnc1
inactive: [2] | [3] | [4] | [6] | [14] | [15] | [16] | [17] | [18]
